According to article PMC9911399, “Two distinct binding modes provide the RNA-binding protein RbFox with extraordinary sequence specificity”:
Residue numbers refer to the chain shown, from its start. Whole data set: some 16,000 sequences, median “ka relative to ugcaugu” near 0.0091, cut for the highest 2% near 0.032. The sample holds the highest values, similar sequences and a random draw of the others, so the mix is not that of the screen.

T1: RBFOX1 RRM (Homo sapiens, UniProt Q9NWB1 109-208)
T1 sequence: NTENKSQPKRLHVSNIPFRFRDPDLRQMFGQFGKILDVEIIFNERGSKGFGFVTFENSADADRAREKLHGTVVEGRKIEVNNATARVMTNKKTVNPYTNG

B1: UAUUACU (DNA:RNA)
RNA: GGGAGACCGGAAUUCAGAUUGUCCUAUUACUUUAAAUCCCGUCGUAGCCACCA
DNA 1: CAATCTGAATTCCGGTCTCCC
DNA 2: TGGTGGCTACGACGGGATT
B2: AUAAGGU (DNA:RNA)
RNA: B1 RNA with U25A, A26U, U27A, U28A, A29G, C30G
DNA 1: CAATCTGAATTCCGGTCTCCC
DNA 2: TGGTGGCTACGACGGGATT
B3: CCGAAGU (DNA:RNA)
RNA: B1 RNA with U25C, A26C, U27G, U28A, C30G
DNA 1: CAATCTGAATTCCGGTCTCCC
DNA 2: TGGTGGCTACGACGGGATT
B4: AGGUAUU (DNA:RNA)
RNA: B1 RNA with U25A, A26G, U27G, C30U
DNA 1: CAATCTGAATTCCGGTCTCCC
DNA 2: TGGTGGCTACGACGGGATT
B5: UCAUCUG (DNA:RNA)
RNA: B1 RNA with A26C, U27A, A29C, C30U, U31G
DNA 1: CAATCTGAATTCCGGTCTCCC
DNA 2: TGGTGGCTACGACGGGATT
B6: GAGUUUA (DNA:RNA)
RNA: B1 RNA with U25G, U27G, A29U, C30U, U31A
DNA 1: CAATCTGAATTCCGGTCTCCC
DNA 2: TGGTGGCTACGACGGGATT
B7: ACUCUUU (DNA:RNA)
RNA: B1 RNA with U25A, A26C, U28C, A29U, C30U
DNA 1: CAATCTGAATTCCGGTCTCCC
DNA 2: TGGTGGCTACGACGGGATT
B8: AGGUCUA (DNA:RNA)
RNA: B1 RNA with U25A, A26G, U27G, A29C, C30U, U31A
DNA 1: CAATCTGAATTCCGGTCTCCC
DNA 2: TGGTGGCTACGACGGGATT
B9: GAGUCUC (DNA:RNA)
RNA: B1 RNA with U25G, U27G, A29C, C30U, U31C
DNA 1: CAATCTGAATTCCGGTCTCCC
DNA 2: TGGTGGCTACGACGGGATT
B10: CCGGAUC (DNA:RNA)
RNA: B1 RNA with U25C, A26C, U27G, U28G, C30U, U31C
DNA 1: CAATCTGAATTCCGGTCTCCC
DNA 2: TGGTGGCTACGACGGGATT
B11: CGGAAUC (DNA:RNA)
RNA: B1 RNA with U25C, A26G, U27G, U28A, C30U, U31C
DNA 1: CAATCTGAATTCCGGTCTCCC
DNA 2: TGGTGGCTACGACGGGATT
B12: GAGAGUC (DNA:RNA)
RNA: B1 RNA with U25G, U27G, U28A, A29G, C30U, U31C
DNA 1: CAATCTGAATTCCGGTCTCCC
DNA 2: TGGTGGCTACGACGGGATT
B13: CGGGAUC (DNA:RNA)
RNA: B1 RNA with U25C, A26G, U27G, U28G, C30U, U31C
DNA 1: CAATCTGAATTCCGGTCTCCC
DNA 2: TGGTGGCTACGACGGGATT
B14: CCGAGUC (DNA:RNA)
RNA: GGGAGACCGGAAUUCAGAUUGUCCCCGAGUCUUAAAUCCCGUCGUAGCCACCA
DNA 1: CAATCTGAATTCCGGTCTCCC
DNA 2: TGGTGGCTACGACGGGATT
B15: CAUGGAC (DNA:RNA)
RNA: B14 RNA with C26A, G27U, A28G, U30A
DNA 1: CAATCTGAATTCCGGTCTCCC
DNA 2: TGGTGGCTACGACGGGATT
B16: CUAAAAA (DNA:RNA)
RNA: B14 RNA with C26U, G27A, G29A, U30A, C31A
DNA 1: CAATCTGAATTCCGGTCTCCC
DNA 2: TGGTGGCTACGACGGGATT
B17: GGAGUAG (DNA:RNA)
RNA: GGGAGACCGGAAUUCAGAUUGUCCGGAGUAGUUAAAUCCCGUCGUAGCCACCA
DNA 1: CAATCTGAATTCCGGTCTCCC
DNA 2: TGGTGGCTACGACGGGATT
B18: GUCCUCG (DNA:RNA)
RNA: B17 RNA with G26U, A27C, G28C, A30C
DNA 1: CAATCTGAATTCCGGTCTCCC
DNA 2: TGGTGGCTACGACGGGATT
B19: UCGCUCC (DNA:RNA)
RNA: B14 RNA with C25U, A28C, G29U, U30C
DNA 1: CAATCTGAATTCCGGTCTCCC
DNA 2: TGGTGGCTACGACGGGATT
B20: UCCUCGC (DNA:RNA)
RNA: B14 RNA with C25U, G27C, A28U, G29C, U30G
DNA 1: CAATCTGAATTCCGGTCTCCC
DNA 2: TGGTGGCTACGACGGGATT
B21: UCGUCGC (DNA:RNA)
RNA: B14 RNA with C25U, A28U, G29C, U30G
DNA 1: CAATCTGAATTCCGGTCTCCC
DNA 2: TGGTGGCTACGACGGGATT
B22: UCGCUUG (DNA:RNA)
RNA: B14 RNA with C25U, A28C, G29U, C31G
DNA 1: CAATCTGAATTCCGGTCTCCC
DNA 2: TGGTGGCTACGACGGGATT
B23: UCGCUCG (DNA:RNA)
RNA: B14 RNA with C25U, A28C, G29U, U30C, C31G
DNA 1: CAATCTGAATTCCGGTCTCCC
DNA 2: TGGTGGCTACGACGGGATT
B24: UUCGUAA (DNA:RNA)
RNA: B17 RNA with G25U, G26U, A27C, G31A
DNA 1: CAATCTGAATTCCGGTCTCCC
DNA 2: TGGTGGCTACGACGGGATT
B25: GCGAAUA (DNA:RNA)
RNA: B14 RNA with C25G, G29A, C31A
DNA 1: CAATCTGAATTCCGGTCTCCC
DNA 2: TGGTGGCTACGACGGGATT
B26: AGCUUAC (DNA:RNA)
RNA: B17 RNA with G25A, A27C, G28U, G31C
DNA 1: CAATCTGAATTCCGGTCTCCC
DNA 2: TGGTGGCTACGACGGGATT
B27: UGACUUU (DNA:RNA)
RNA: B17 RNA with G25U, G28C, A30U, G31U
DNA 1: CAATCTGAATTCCGGTCTCCC
DNA 2: TGGTGGCTACGACGGGATT
B28: CAUGUCC (DNA:RNA)
RNA: B1 RNA with U25C, U28G, A29U, U31C
DNA 1: CAATCTGAATTCCGGTCTCCC
DNA 2: TGGTGGCTACGACGGGATT
B29: CUAGAAU (DNA:RNA)
RNA: B17 RNA with G25C, G26U, U29A, G31U
DNA 1: CAATCTGAATTCCGGTCTCCC
DNA 2: TGGTGGCTACGACGGGATT
B30: UAGCUCC (DNA:RNA)
RNA: B1 RNA with U27G, U28C, A29U, U31C
DNA 1: CAATCTGAATTCCGGTCTCCC
DNA 2: TGGTGGCTACGACGGGATT
B31: UAGCUCG (DNA:RNA)
RNA: B1 RNA with U27G, U28C, A29U, U31G
DNA 1: CAATCTGAATTCCGGTCTCCC
DNA 2: TGGTGGCTACGACGGGATT
B32: UAGUAGC (DNA:RNA)
RNA: B1 RNA with U27G, C30G, U31C
DNA 1: CAATCTGAATTCCGGTCTCCC
DNA 2: TGGTGGCTACGACGGGATT
B33: UCCUAGC (DNA:RNA)
RNA: B1 RNA with A26C, U27C, C30G, U31C
DNA 1: CAATCTGAATTCCGGTCTCCC
DNA 2: TGGTGGCTACGACGGGATT
B34: UAGCUUG (DNA:RNA)
RNA: B14 RNA with C25U, C26A, A28C, G29U, C31G
DNA 1: CAATCTGAATTCCGGTCTCCC
DNA 2: TGGTGGCTACGACGGGATT
B35: UAGCCCG (DNA:RNA)
RNA: B1 RNA with U27G, U28C, A29C, U31G
DNA 1: CAATCTGAATTCCGGTCTCCC
DNA 2: TGGTGGCTACGACGGGATT

Each binder was assayed against T1, RBFOX1 RRM (assay: EMSA; HiTS-Eq, 1 nM pool, 10 min; buffer printed only for the single-RNA assays: 10 mM Tris pH 7.5, 150 mM NaCl, 3.4 mM EDTA, 0.001% NP-40, 30 C). Conditions: tags: His6 N-terminal (pET28a); label: 5' 32P.
Outline: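 Purified RbFox RRM, wild type or mutant, was incubated for 10 min in 50 µL with 1 nM of a 5′-radiolabelled RNA pool carrying 7 randomized nucleotides, whose flanks were annealed to DNA oligonucleotides, over a series of increasing protein concentrations. Unbound RNA was resolved on 8% native PAGE, cut out, reverse-transcribed, barcoded by PCR and sequenced on an Illumina HiSeq 2500. Relative association constants were derived from changes in read counts for each RNA species versus the control reaction and normalised to the cognate motif.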

Binder	binding signal
B1	0.00399 KA relative to UGCAUGU
B2	0.00979 KA relative to UGCAUGU
B3	0.00878 KA relative to UGCAUGU
B4	0.0064 KA relative to UGCAUGU
B5	0.00773 KA relative to UGCAUGU
B6	0.00687 KA relative to UGCAUGU
B7	0.00357 KA relative to UGCAUGU
B8	0.00527 KA relative to UGCAUGU
B9	0.032 KA relative to UGCAUGU
B10	0.0104 KA relative to UGCAUGU
B11	0.0233 KA relative to UGCAUGU
B12	0.0183 KA relative to UGCAUGU
B13	0.0318 KA relative to UGCAUGU
B14	0.0112 KA relative to UGCAUGU
B15	0.00577 KA relative to UGCAUGU
B16	0.000629 KA relative to UGCAUGU
B17	0.0152 KA relative to UGCAUGU
B18	0.0155 KA relative to UGCAUGU

Binder	binding signal
B19	0.0108 KA relative to UGCAUGU
B20	0.00514 KA relative to UGCAUGU
B21	0.0113 KA relative to UGCAUGU
B22	0.0368 KA relative to UGCAUGU
B23	0.0321 KA relative to UGCAUGU
B24	0.00742 KA relative to UGCAUGU
B25	0.0051 KA relative to UGCAUGU
B26	0.00674 KA relative to UGCAUGU
B27	0.0147 KA relative to UGCAUGU
B28	0.00562 KA relative to UGCAUGU
B29	0.00687 KA relative to UGCAUGU
B30	0.00512 KA relative to UGCAUGU
B31	0.0341 KA relative to UGCAUGU
B32	0.0177 KA relative to UGCAUGU
B33	0.0075 KA relative to UGCAUGU
B34	0.0445 KA relative to UGCAUGU
B35	0.0123 KA relative to UGCAUGU
